Test systems include HCT-15 colon; HT29 colon; SNB-19 CNS; U251 CNS; PC-3 prostate; SK-MEL-5 melanoma; UACC-62 melanoma; LOX IMVI melanoma; SK-MEL-28 melanoma.
Common to all, as to test: NCI-60 one-dose screen, 48 h (100 = growth as untreated, 0 = no growth, -100 = all killed)
Holding throughout (conditions): 10 µM unless noted

Molecules are shown by their SMILES. The panel holds about 83,000 compounds, 20% with a hit somewhere; the sample as a whole holds those more often.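 The endpoint reported here, percent growth, reads 100 for growth as untreated, 0 for no net growth and -100 for all cells dead.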 A number with no mark means an inactive call. Activity calls are given as the source filed them. Rule for the calls: active = growth percent below 10; inactive = the rest.

Take `Cc1csc(NC(c2ccc(Br)cc2)c2c(C)nc3ccccn23)n1` (stereo unspecified): the growth was 88.8% in the assay on HCT-15 colon; 72.4% with HT29 colon; 94.2% in the assay on SNB-19 CNS; 88.8% with U251 CNS; 71.5% with PC-3 prostate; 94.7% in the assay with SK-MEL-5 melanoma. For the same compound, the growth was 81.9% in the assay on UACC-62 melanoma, 90.9% with LOX IMVI melanoma and 108% with SK-MEL-28 melanoma.
Turning to `COc1ccc(/C=N\NC(=O)CN2CCN(c3cc4c(cc3F)c(=O)c(C(=O)N/N=C/c3ccc(OC)c(OC)c3)cn4C3CC3)CC2)cc1OC`, the growth is 98% in the assay with HCT-15 colon; 6.97% (active) in the assay with HT29 colon; -0.836% (active) in the assay on SNB-19 CNS; -16% (active) in the assay on U251 CNS; 13.3% in the assay with PC-3 prostate; 41.9% with SK-MEL-5 melanoma. For the same compound, the figures for the growth with UACC-62 melanoma, in the assay with LOX IMVI melanoma and in the assay with SK-MEL-28 melanoma were -52.1% (active), -77.7% (active) and -34.1% (active), respectively.
Regarding `COc1ccc(NC(=O)c2c(Nc3ccc(OC)cc3OC)n[nH]c2N)c(OC)c1`, the growth in the assay with HCT-15 colon is 104%; with HT29 colon it was 102%; in the assay on SNB-19 CNS it was 90.3%; with U251 CNS it was 96.4%; in the assay on PC-3 prostate it was 90.6%; in the assay with SK-MEL-5 melanoma, 79.9%. Besides, the results for the growth with UACC-62 melanoma, in the assay with LOX IMVI melanoma and with SK-MEL-28 melanoma were 68%, 101% and 96.6%, respectively.
Turning to `O=C1/C(=C/c2ccc([N+](=O)[O-])cc2)CN(C(=O)CCN2CCC(=NO)CC2)C/C1=C\c1ccc([N+](=O)[O-])cc1`, the growth with HCT-15 colon was -68.4% (active); with HT29 colon, -49.7% (active); in the assay with SNB-19 CNS it was -41.6% (active); in the assay with U251 CNS, -56.8% (active); in the assay with PC-3 prostate it was -34.6% (active); with SK-MEL-5 melanoma, -50.5% (active). In addition, the growth with UACC-62 melanoma is -52.2% (active); with LOX IMVI melanoma, -83.3% (active); in the assay on SK-MEL-28 melanoma, -30.6% (active).
Take `Nc1cc2c(cc1C(=O)c1cccc(F)c1)OCCO2`: the growth with HCT-15 colon was 93.9%; with HT29 colon it was 100%; with SNB-19 CNS, 97.1%; in the assay with U251 CNS, 94%; with PC-3 prostate, 94.9%; with SK-MEL-5 melanoma, 109%. Moreover, the growth in the assay with UACC-62 melanoma is 104%; in the assay on LOX IMVI melanoma, 95.6%; with SK-MEL-28 melanoma it was 105%.
`COc1cc(C(=O)/C=C/c2ccc3nc(-c4cc(F)cc(F)c4)sc3c2)cc(OC)c1OC`: the growth in the assay with HCT-15 colon is 99.5%; with HT29 colon, 95.9%; with SNB-19 CNS, 98.3%; in the assay with U251 CNS, 92.5%; with PC-3 prostate it was 95.1%; with SK-MEL-5 melanoma, 118%. Also, the growth was 95.6% with UACC-62 melanoma, 94.9% with LOX IMVI melanoma and 106% in the assay with SK-MEL-28 melanoma.
Take `Cc1c(C(N)=O)sc2c1c(=O)n(Cc1ccccc1)c1nnc(Nc3ccccc3)n21`: the growth in the assay with HCT-15 colon was 96.1%; in the assay on HT29 colon it was 94.3%; in the assay on SNB-19 CNS it was 101%; in the assay with U251 CNS, 97.2%; in the assay on PC-3 prostate it was 96.9%; with SK-MEL-5 melanoma, 105%. The growth was 92.5% with UACC-62 melanoma, 93.5% in the assay on LOX IMVI melanoma and 109% in the assay on SK-MEL-28 melanoma.
Consider `CC(C)CSc1nc(NN)c(C#N)c(-c2ccc(F)cc2)n1`, for which the growth in the assay with HCT-15 colon is 46.9%; in the assay on HT29 colon it was 103%; in the assay on SNB-19 CNS it was 60.8%; with U251 CNS, 60.2%; with PC-3 prostate, 56.7%; in the assay on SK-MEL-5 melanoma, 50.3%. In addition, the growth is 56% with UACC-62 melanoma, 54.4% in the assay with LOX IMVI melanoma and 85% with SK-MEL-28 melanoma.
With `Cc1c(C(=N)C(C#N)C#N)c(=N)oc2c1ccc1ccccc12`, the growth was 74.2% in the assay on HCT-15 colon; 93.3% with HT29 colon; 103% with SNB-19 CNS; 87.4% in the assay with U251 CNS; 97.8% in the assay with PC-3 prostate; 83.7% in the assay on SK-MEL-5 melanoma. Moreover, the figures for the growth with UACC-62 melanoma, with LOX IMVI melanoma and in the assay with SK-MEL-28 melanoma were 78.3%, 92.8% and 124%, respectively.
`CN1CCN(Cc2ccc(NC(=O)c3cncc(C#Cc4cnc(N)c5cnccc45)c3)cc2C(F)(F)F)CC1`: the growth in the assay with HCT-15 colon is 7.9% (active); in the assay on HT29 colon, -14.7% (active); with SNB-19 CNS, 32%; with U251 CNS, 28.9%; in the assay with PC-3 prostate it was 26.8%; with SK-MEL-5 melanoma it was -45.3% (active). The growth in the assay with UACC-62 melanoma is -74.8% (active); with LOX IMVI melanoma it was -93.4% (active); in the assay on SK-MEL-28 melanoma it was -84.5% (active).
On to `Cn1cnc2c(N3CCN(C(=O)OCc4ccc5c(Cl)cc(Cl)c(O)c5n4)CC3)nc(Cl)nc21`, for which the growth in the assay on HCT-15 colon was 30.5%; with HT29 colon, 113%; in the assay on SNB-19 CNS, 60.3%; in the assay on U251 CNS, 38.6%; in the assay on PC-3 prostate, 54.8%; in the assay with SK-MEL-5 melanoma, 41.6%. The growth in the assay with UACC-62 melanoma was 53.7%; in the assay on LOX IMVI melanoma, 44.5%; in the assay on SK-MEL-28 melanoma it was 68.5%.
For the compound `Cc1ccc(N2CCN(C(C)C(N)=O)CC2)cc1` (stereo unspecified), the growth in the assay on HCT-15 colon is 115%; with HT29 colon, 118%; with SNB-19 CNS it was 101%; with U251 CNS, 107%; with PC-3 prostate, 105%; with SK-MEL-5 melanoma, 110%. Further, the growth was 91.4% in the assay with UACC-62 melanoma, 107% in the assay with LOX IMVI melanoma and 119% in the assay on SK-MEL-28 melanoma.
With `O=C(c1c[nH]c(=O)c(-c2ccccc2)c1)c1ccccc1O`, the growth with HCT-15 colon is 97.7%; in the assay on HT29 colon, 101%; with SNB-19 CNS, 81.5%; in the assay on U251 CNS it was 89.2%; in the assay with PC-3 prostate, 89.2%; in the assay with SK-MEL-5 melanoma, 95.4%. The values for the growth in the assay on UACC-62 melanoma, in the assay with LOX IMVI melanoma and in the assay on SK-MEL-28 melanoma were 81.1%, 103% and 93.5%, respectively.
On to `CCN1CCN(CC(=O)N2c3cccc4cccc(c34)N(C(=O)CN3CCN(CC)CC3)C2c2cn(-c3ccccc3)nc2-c2cccc([N+](=O)[O-])c2)CC1`, for which the growth in the assay on HCT-15 colon is -45.5% (active); in the assay on HT29 colon, -41.5% (active); in the assay with SNB-19 CNS, 8% (active); with U251 CNS, -82.1% (active); in the assay with PC-3 prostate it was 21.6%; in the assay with SK-MEL-5 melanoma it was -92.5% (active). For the same compound, the growth in the assay with UACC-62 melanoma is -82.4% (active); with LOX IMVI melanoma it was -82.1% (active); in the assay with SK-MEL-28 melanoma, -87.6% (active).

The values are drawn from PubChem BioAssay (NCI).
